Laboratory results from the supplement of paper PMC6411743.
± gives the standard deviation of the averaged measurements. Of roughly 6,500 targets only a part is listed; those with the largest changes were picked by preference.

Key:
Assay in all cases: NP40-soluble protein abundance relative to vehicle (solubility fold change) (ratio); higher = more soluble protein in presence of ATP
ALG5 = biological target: T1, ALG5 (UniProt Q9Y673)
T1 sequence (whole entry): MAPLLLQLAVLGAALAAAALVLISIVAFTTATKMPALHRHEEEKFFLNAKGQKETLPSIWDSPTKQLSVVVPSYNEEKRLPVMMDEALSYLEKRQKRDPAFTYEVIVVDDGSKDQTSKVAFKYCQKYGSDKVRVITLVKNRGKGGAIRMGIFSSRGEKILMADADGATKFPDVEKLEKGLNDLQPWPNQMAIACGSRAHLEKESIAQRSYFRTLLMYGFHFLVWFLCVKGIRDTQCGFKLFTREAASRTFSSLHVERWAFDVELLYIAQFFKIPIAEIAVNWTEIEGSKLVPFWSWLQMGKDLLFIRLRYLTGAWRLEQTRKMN
How it was run: (§1)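 Jurkat crude lysate prepared with a Dounce homogeniser was treated at eight concentrations spanning 0.1 to 10 mM, 10 min at room temperature then 3 min at 37 °C. Solubilisation with 0.8% NP40 and benzonase and ultracentrifugation preceded TMT labelling of the supernatant for LC-MS/MS. Fold change against the detergent-processed vehicle was determined per replicate from vsn-normalised intensities, across three independent experiments.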

DDX52 = biological target: T2, DDX52 (UniProt Q9Y2R4)
T2 sequence (whole entry): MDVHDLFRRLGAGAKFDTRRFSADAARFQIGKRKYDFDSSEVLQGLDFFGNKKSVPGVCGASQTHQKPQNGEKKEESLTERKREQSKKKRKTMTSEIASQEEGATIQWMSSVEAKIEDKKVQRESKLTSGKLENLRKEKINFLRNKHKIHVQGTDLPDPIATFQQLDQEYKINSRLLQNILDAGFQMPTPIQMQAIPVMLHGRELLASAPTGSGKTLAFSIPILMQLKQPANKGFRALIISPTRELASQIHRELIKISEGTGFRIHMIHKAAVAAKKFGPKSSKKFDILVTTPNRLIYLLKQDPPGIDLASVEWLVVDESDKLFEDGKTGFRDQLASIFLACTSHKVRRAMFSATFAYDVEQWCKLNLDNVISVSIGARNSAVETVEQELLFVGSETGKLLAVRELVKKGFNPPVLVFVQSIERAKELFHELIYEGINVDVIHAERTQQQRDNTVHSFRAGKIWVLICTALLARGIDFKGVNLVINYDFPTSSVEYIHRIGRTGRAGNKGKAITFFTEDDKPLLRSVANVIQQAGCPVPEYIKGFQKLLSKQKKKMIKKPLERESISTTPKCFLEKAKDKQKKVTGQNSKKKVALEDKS
How it was run: as §1

FHOD1 = biological target: T3, FHOD1 (UniProt Q9Y613)
T3 sequence (whole entry): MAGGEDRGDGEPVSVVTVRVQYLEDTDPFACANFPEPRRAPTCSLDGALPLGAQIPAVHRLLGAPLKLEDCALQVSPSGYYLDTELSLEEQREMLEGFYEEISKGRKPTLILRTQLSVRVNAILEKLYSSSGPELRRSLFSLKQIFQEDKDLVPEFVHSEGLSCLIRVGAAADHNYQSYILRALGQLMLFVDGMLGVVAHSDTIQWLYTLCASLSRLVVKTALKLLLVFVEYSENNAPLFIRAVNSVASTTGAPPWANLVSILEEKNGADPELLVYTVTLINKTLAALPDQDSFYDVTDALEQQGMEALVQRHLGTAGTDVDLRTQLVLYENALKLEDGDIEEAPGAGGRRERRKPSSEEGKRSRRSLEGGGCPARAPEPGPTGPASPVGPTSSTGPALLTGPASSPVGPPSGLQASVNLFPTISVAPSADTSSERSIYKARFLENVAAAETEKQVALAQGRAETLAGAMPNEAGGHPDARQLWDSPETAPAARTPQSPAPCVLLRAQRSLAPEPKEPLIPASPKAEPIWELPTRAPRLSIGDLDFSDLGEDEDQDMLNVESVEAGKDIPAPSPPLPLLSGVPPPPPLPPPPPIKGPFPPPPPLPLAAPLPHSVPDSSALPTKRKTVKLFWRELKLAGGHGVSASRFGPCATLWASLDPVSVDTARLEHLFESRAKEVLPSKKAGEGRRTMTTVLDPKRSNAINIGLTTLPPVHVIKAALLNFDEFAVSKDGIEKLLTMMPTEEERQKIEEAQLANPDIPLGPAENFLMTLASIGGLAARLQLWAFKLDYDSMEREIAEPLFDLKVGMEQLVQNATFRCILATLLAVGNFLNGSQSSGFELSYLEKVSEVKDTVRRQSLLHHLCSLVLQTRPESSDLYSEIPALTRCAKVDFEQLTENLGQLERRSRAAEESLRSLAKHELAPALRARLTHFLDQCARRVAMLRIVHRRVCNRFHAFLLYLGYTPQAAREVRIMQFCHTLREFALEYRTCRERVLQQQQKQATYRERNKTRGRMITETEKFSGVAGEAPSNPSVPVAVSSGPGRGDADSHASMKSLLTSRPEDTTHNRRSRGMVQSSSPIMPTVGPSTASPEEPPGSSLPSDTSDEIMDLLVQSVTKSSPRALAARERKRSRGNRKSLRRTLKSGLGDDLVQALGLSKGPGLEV
How it was run: as §1

UniProt Q9Y6I3|Q9Y6I3-3 = biological target: T4, UniProt Q9Y6I3|Q9Y6I3-3
T4 sequence (whole entry): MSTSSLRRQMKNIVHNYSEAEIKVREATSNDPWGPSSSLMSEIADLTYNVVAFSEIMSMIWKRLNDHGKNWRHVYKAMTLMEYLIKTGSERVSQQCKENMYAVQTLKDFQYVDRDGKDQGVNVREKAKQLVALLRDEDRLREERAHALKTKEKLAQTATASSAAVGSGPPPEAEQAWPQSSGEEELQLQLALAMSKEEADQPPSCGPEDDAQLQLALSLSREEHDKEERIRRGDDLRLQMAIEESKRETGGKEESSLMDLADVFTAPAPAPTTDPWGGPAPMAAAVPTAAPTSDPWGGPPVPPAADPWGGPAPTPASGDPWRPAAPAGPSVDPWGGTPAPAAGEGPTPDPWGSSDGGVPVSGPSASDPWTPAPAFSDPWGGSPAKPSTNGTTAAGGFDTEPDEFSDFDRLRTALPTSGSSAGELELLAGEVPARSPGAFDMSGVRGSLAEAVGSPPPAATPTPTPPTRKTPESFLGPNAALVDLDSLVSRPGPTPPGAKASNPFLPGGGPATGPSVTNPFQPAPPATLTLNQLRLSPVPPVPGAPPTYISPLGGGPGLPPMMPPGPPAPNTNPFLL
How it was run: as §1

[1] = biological target: T5, UniProt Q9Y6M7-13|Q9Y6M7-6|Q9Y6M7-9|Q9Y6M7-5|A0A0A0MST8
T5 sequence (whole entry): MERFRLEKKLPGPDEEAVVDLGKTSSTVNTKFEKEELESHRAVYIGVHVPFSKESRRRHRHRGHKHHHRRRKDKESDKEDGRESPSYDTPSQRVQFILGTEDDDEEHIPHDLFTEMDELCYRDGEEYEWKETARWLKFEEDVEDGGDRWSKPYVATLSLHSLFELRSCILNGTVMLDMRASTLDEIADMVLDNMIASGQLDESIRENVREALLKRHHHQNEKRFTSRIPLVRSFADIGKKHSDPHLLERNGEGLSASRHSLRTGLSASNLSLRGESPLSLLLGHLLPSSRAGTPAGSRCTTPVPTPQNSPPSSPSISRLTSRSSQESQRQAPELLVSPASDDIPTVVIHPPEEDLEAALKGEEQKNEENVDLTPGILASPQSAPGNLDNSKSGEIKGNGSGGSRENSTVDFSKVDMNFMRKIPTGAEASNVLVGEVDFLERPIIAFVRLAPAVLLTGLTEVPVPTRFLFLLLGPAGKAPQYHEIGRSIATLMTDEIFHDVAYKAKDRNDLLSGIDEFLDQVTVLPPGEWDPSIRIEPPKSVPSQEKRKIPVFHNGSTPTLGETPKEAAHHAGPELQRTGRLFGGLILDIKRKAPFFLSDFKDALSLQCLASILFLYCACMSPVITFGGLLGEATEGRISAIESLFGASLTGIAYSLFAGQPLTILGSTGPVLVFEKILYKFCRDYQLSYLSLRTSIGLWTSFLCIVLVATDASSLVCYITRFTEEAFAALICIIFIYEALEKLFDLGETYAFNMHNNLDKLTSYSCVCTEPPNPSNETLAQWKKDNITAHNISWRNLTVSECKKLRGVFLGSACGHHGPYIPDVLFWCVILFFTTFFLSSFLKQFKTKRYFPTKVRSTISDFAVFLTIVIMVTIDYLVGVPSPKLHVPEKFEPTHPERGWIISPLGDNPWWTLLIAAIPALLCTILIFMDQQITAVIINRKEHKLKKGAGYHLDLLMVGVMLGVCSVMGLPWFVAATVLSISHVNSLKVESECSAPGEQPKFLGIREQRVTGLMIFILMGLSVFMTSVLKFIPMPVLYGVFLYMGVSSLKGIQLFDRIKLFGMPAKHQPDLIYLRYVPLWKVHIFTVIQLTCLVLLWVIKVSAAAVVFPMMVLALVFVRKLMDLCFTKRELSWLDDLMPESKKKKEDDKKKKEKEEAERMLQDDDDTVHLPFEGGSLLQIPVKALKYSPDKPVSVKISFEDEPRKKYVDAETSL
How it was run: as §1

Nc1ncnc2c1ncn2[C@@H]1O[C@H](COP(=O)(O)OP(=O)(O)OP(=O)(O)O)[C@@H](O)[C@H]1O [adenosine triphosphate]
NP40-soluble protein abundance (ALG5; concentration: 1mM): 1.03 ± 0.089
NP40-soluble protein abundance (ALG5; concentration: 2mM): 1.02 ± 0.074
NP40-soluble protein abundance (ALG5; concentration: 4mM): 1.03 ± 0.088
NP40-soluble protein abundance (ALG5; concentration: 6mM): 0.97 ± 0.13
NP40-soluble protein abundance (ALG5; concentration: 8mM): 1.03 ± 0.1
NP40-soluble protein abundance (ALG5; concentration: 10mM): 1.02 ± 0.058
NP40-soluble protein abundance (DDX52; concentration: 1mM): 1.11 ± 0.11
NP40-soluble protein abundance (DDX52; concentration: 2mM): 1.16 ± 0.17
NP40-soluble protein abundance (DDX52; concentration: 4mM): 1.31 ± 0.27
NP40-soluble protein abundance (DDX52; concentration: 6mM): 1.41 ± 0.23
NP40-soluble protein abundance (DDX52; concentration: 8mM): 1.51 ± 0.37
NP40-soluble protein abundance (DDX52; concentration: 10mM): 1.71 ± 0.49
NP40-soluble protein abundance (FHOD1; concentration: 1mM): 0.963 ± 0.062
NP40-soluble protein abundance (FHOD1; concentration: 2mM): 1.01 ± 0.085
NP40-soluble protein abundance (FHOD1; concentration: 4mM): 1.02 ± 0.058
NP40-soluble protein abundance (FHOD1; concentration: 6mM): 1.01 ± 0.078
NP40-soluble protein abundance (FHOD1; concentration: 8mM): 0.952 ± 0.068
NP40-soluble protein abundance (FHOD1; concentration: 10mM): 0.96 ± 0.055
NP40-soluble protein abundance (UniProt Q9Y6I3|Q9Y6I3-3; concentration: 1mM): 0.932 ± 0.045
NP40-soluble protein abundance (UniProt Q9Y6I3|Q9Y6I3-3; concentration: 2mM): 0.915 ± 0.018
NP40-soluble protein abundance (UniProt Q9Y6I3|Q9Y6I3-3; concentration: 4mM): 0.915 ± 0.023
NP40-soluble protein abundance (UniProt Q9Y6I3|Q9Y6I3-3; concentration: 6mM): 0.927 ± 0.037
NP40-soluble protein abundance (UniProt Q9Y6I3|Q9Y6I3-3; concentration: 8mM): 0.907 ± 0.029
NP40-soluble protein abundance (UniProt Q9Y6I3|Q9Y6I3-3; concentration: 10mM): 0.894 ± 0.014
NP40-soluble protein abundance ([1]; concentration: 1mM): 1.05 ± 0.022
NP40-soluble protein abundance ([1]; concentration: 2mM): 1.03 ± 0.026
NP40-soluble protein abundance ([1]; concentration: 4mM): 1.05 ± 0.036
NP40-soluble protein abundance ([1]; concentration: 6mM): 1.04 ± 0.032
NP40-soluble protein abundance ([1]; concentration: 8mM): 1.06 ± 0.024
NP40-soluble protein abundance ([1]; concentration: 10mM): 1.02 ± 0.034
